Data published in the supplement of paper PMC8047044.
“And” between values parts separate entries of the source, which are not always exact repeats. Equal entries are not always repeated. Structures can show the parent of a compound that is named as a salt.

What follows are compounds tested on Neuro-2a (assay: neurite formation score, plate-normalized to DMSO control mean 5.04 (score (0-8 scale)); higher = more or longer neurites). Settings: 1 µM.
Description: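 Neuro-2a mouse neuroblastoma cells in PLL-coated 96-well plates were pre-treated for 1 h in DMEM(+) with each kinase inhibitor at 1 µM, then switched to serum-free DMEM(-) with inhibitor to induce neurite outgrowth and fixed about 2-3 h later. Three blinded observers scored neurite formation from 0 (no neurites) to 8 (long neurites on almost all cells).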
In the case of `Cc1cnc(-c2cnc(NCCNc3ccc(C#N)cn3)nc2-c2ccc(Cl)cc2Cl)[nH]1`, the neurite formation score is reported as 5.29 and 4.57.
For `O=[N+]([O-])c1ccc(Nc2nc(N3CCOCC3)nc(N3CCOCC3)n2)cc1`, the neurite formation score was 4.21.
In the case of `O=C(Nc1ccccc1C(=O)NC1CCCCNC1=O)c1cc2ccccc2s1` (centres undefined), the neurite formation score is reported as 3.54.
Work on `CCc1ccc(/C=C2/SC(=S)NC2=O)cc1` yielded a neurite formation score of 5.57.
Compound `CO[C@H]1C[C@@H]2CC[C@@H](C)[C@@](O)(O2)C(=O)C(=O)N2CCCC[C@H]2C(=O)O[C@H]([C@H](C)C[C@@H]2CC[C@@H](OCCO)[C@H](OC)C2)CC(=O)[C@H](C)/C=C(\C)[C@@H](O)[C@@H](OC)C(=O)[C@H](C)C[C@H](C)/C=C/C=C/C=C/1C` [Everolimus (RAD001)] has a neurite formation score of 4.57.
For `Nc1nc(Nc2ccc3c(c2)CCC(N2CCCC2)CC3)nn1-c1cc2c(nn1)-c1ccccc1CCC2` (centres undefined), the neurite formation score was 4.24.
`CC(=O)c1c(C)c2cnc(Nc3ccc(N4CCNCC4)cn3)nc2n(C2CCCC2)c1=O` gave a neurite formation score of 4.57.
For `CN1CCN(c2ccc(OC(F)(F)F)c(Nc3ncc4c(n3)-c3c(c(C(N)=O)nn3CCO)CC4)c2)CC1`, the neurite formation score was 4.88.
In the case of `COc1cc(Nc2ncc(F)c(Nc3ccc4c(n3)NC(=O)C(C)(C)O4)n2)cc(OC)c1OC`, the neurite formation score is reported as 5.63.
`Nc1ccc(-c2ccc3ncc4ccc(=O)n(-c5cccc(C(F)(F)F)c5)c4c3c2)cn1` [Torin 2] gave a neurite formation score of 3.21.
For `O=C1NCCSc2c1sc1ccc(O)cc21`, the neurite formation score was 3.69.
In the case of `COc1cc2/c(=N/c3ccc(Br)cc3F)nc[nH]c2cc1OCC1CCN(C)CC1` [Vandetanib (ZD6474)], the neurite formation score is reported as 4.8.
Compound `CC(C)(C)c1nc2c3cc[nH]c(=O)c3c3cc(F)ccc3c2[nH]1` [Pyridone 6] has a neurite formation score of 3.69.
With `O=S(=O)(c1cccc2cnccc12)N1CCCNCC1` [Fasudil (HA-1077) HCl] the neurite formation score was 4.24.
In the case of `NC(=S)N/N=C/c1ncccc1N` [Triapine], the neurite formation score is reported as 4.88.
`O=C(NCCCNc1nc(Nc2cccc(CN3CCOCC3)c2)ncc1C1CC1)C1CCC1` was tested, and the neurite formation score was 5.02.
Compound `COc1ccc(-c2ccc3c(N4CCOC[C@@H]4C)nc(N4CCOC[C@@H]4C)nc3n2)cc1CO` has a neurite formation score of 4.57.
`Cc1[nH]c(/C=C2\C(=O)Nc3ccc(S(=O)(=O)Cc4c(Cl)cccc4Cl)cc32)c(C)c1C(=O)N1CCC[C@@H]1CN1CCCC1` gave a neurite formation score of 3.91.
`CC(C)(C)c1cc(NC(=O)Nc2ccc(-c3cn4c(n3)sc3cc(OCCN5CCOCC5)ccc34)cc2)no1` [Quizartinib (AC220)] gave a neurite formation score of 4.57.
`Cn1sc(=O)n(Cc2ccccc2)c1=O` showed a neurite formation score of 2.96.
Compound `COc1cc(C(=O)NC2CCN(C)CC2)ccc1Nc1ncc2c(n1)N(C1CCCC1)CC(F)(F)C(=O)N2C` has a neurite formation score of 4.29.
`N#CC[C@H](C1CCCC1)n1cc(-c2ncnc3[nH]ccc23)cn1` [Ruxolitinib phosphate] was tested, and the neurite formation score was 5.02.
In the case of `NCC(=O)Nc1ccc(-n2nc(C(F)(F)F)cc2-c2ccc3c(ccc4ccccc43)c2)cc1`, the neurite formation score is reported as 5.57.
Work on `CN(c1ccccc1CNc1nc(Nc2ccc3c(c2)CC(=O)N3)ncc1C(F)(F)F)S(C)(=O)=O` yielded a neurite formation score of 4.29.
`CO[C@H]1C[C@@H]2CC[C@@H](C)[C@@](O)(O2)C(=O)C(=O)N2CCCC[C@H]2C(=O)O[C@H]([C@H](C)C[C@@H]2CC[C@@H](OC(=O)C(C)(CO)CO)[C@H](OC)C2)CC(=O)[C@H](C)/C=C(\C)[C@@H](O)[C@@H](OC)C(=O)[C@H](C)C[C@H](C)/C=C/C=C/C=C/1C` [Temsirolimus] showed a neurite formation score of 4.24.
In the case of `CC(C)(CCCCCC(O)CCCCCC(C)(C)C(=O)O)C(=O)O`, the neurite formation score is reported as 0.138.
In the case of `C[C@H]1Oc2cc(cnc2N)-c2c(nn(C)c2C#N)CN(C)C(=O)c2ccc(F)cc21`, the neurite formation score is reported as 4.21.
For `CNC(=O)c1ccccc1Sc1ccc2c(/C=C/c3ccccn3)n[nH]c2c1`, the neurite formation score was 3.57.
`CCN(CCO)CCCOc1ccc2c(Nc3cc(CC(=O)Nc4cccc(F)c4)[nH]n3)ncnc2c1` [Barasertib (AZD1152-HQPA)] gave a neurite formation score of 4.69.
Work on `O=C(NCCO)c1cccc(-c2cc(Nc3ccc(OC(F)(F)F)cc3)ncn2)c1` yielded a neurite formation score of 5.63.
`Cc1ncc(-c2ccnc(Nc3ccc(S(C)(=O)=O)cc3)n2)n1C(C)C` showed a neurite formation score of 4.24.
With `O=C(NOCC1CC1)c1ccc(F)c(F)c1Nc1ccc(I)cc1Cl` the neurite formation score was 3.91.
`CC[C@H](CO)Nc1nc(NCc2ccccc2)c2ncn(C(C)C)c2n1` [Roscovitine (Seliciclib,CYC202)] gave a neurite formation score of 4.57.
`COc1cc2ncnc(Nc3ccc(F)c(Cl)c3)c2cc1OCCCN1CCOCC1` [Gefitinib (ZD1839)] gave a neurite formation score of 4.24.
